Records with an inconclusive call do not appear. Activity calls are given as the source filed them. Unless noted, calls come from the whole dose curve; as a rule, active = well fitted curve in the direction sought with a large enough effect in the repeat runs; inconclusive = weak or mixed curves; inactive = no such curve, though single readings can be large; an effect the other way counts as inactive or inconclusive.

Test [1] can be described thus: qHTS assay to identify small molecule antagonists of the peroxisome proliferator-activated receptor gamma (PPARg) signaling pathway - cell viability counter screen (AID 743194). Note: nearly all actives have a fitted effect of over 55% in size. Note: potency is the fitted concentration of half-maximal effect. The conditions noted are these: PPARg-bla HEK293H viability, CellTiter-Glo luminescence, 17 h, co-treated with 50 nM rosiglitazone; series mostly up to 62.6 µM. An outline of the steps: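 Viability was measured as CellTiter-Glo luminescence in GeneBLAzer PPARg UAS-bla HEK293H cells. These cells had been exposed 17 h at 37 C to compounds together with rosiglitazone at 50 nM final, with the beta-lactamase readout taken in the same wells.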

The nature of test [2]: qHTS assay for small molecule agonists of the antioxidant response element (ARE) signaling pathway - cell viability counter screen (AID 743203; calls by dose curve; note: nearly all actives have a fitted effect of over 55% in size; note: potency is the fitted concentration of half-maximal effect). The conditions noted are these: ARE-bla HepG2 viability, CellTiter-Glo luminescence, 16 h; series mostly up to 73.3 µM. An outline of the steps: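 Parallel cytotoxicity read-out for the ARE-bla screen: HepG2 reporter cells, 16 hrs with compounds, then CellTiter-Glo luminescence.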
(In general: Quantitative high-throughput screening tests each substance at several concentrations.)

Test [3] can be described thus: qHTS assay for small molecule activators of the heat shock response signaling pathway - cell viability counter screen (AID 743209). Note: nearly all actives have a fitted effect of over 50% in size. Note: potency is the fitted concentration of half-maximal effect. The conditions noted are these: HSE-bla HeLa viability, CellTiter-Glo luminescence, 5 h; series mostly up to 62.6 µM. An outline of the steps: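 To flag cytotoxic compounds, HSE-bla HeLa cells plated at 1500 cells/well were dosed for 5 h at 37 C, followed by the reporter FRET read and then CellTiter-Glo, with luminescence recorded 30 min after reagent addition.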

The nature of test [4]: qHTS assay to identify small molecule agonists of the peroxisome proliferator-activated receptor delta (PPARd) signaling pathway - cell viability counter screen (AID 743211). Note: nearly all actives have a fitted effect of over 55% in size. Note: potency is the fitted concentration of half-maximal effect. The note with it: PPARd-bla HEK293H viability, CellTiter-Glo luminescence, 17 h; series mostly up to 62.6 µM. The gist of the method:
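Viability was measured as CellTiter-Glo luminescence (30 min, room temperature) in the same wells as the beta-lactamase readout. GeneBLAzer PPARd UAS-bla HEK293H cells received compound after 5 h plating and were incubated 17 h at 37 C.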

The target in test [5] is Peroxisome proliferator-activated receptor gamma (Homo sapiens) (UniProt P37231). As to the kind of experiment: qHTS assay to identify small molecule antagonists of the peroxisome proliferator-activated receptor gamma (PPARg) signaling pathway (AID 743191; calls by dose curve; note: nearly all actives have a fitted effect of over 30% in size). The note with it: HEK293H PPARg-UAS-bla, beta-lactamase ratio, antagonist, 17 h; series mostly up to 62.6 µM. The gist of the method: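 Beta-lactamase reporter under UAS control in HEK293H PPARg-bla cells; compound treatment 17 h at 37C. Read-out: fluorescence intensity after 1 h room-temperature incubation with LiveBLAzer B/G FRET substrate.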

The nature of test [6]: qHTS assay for small molecule activators of the heat shock response signaling pathway (AID 743210; active = well fitted activation curve with a large enough effect in the signal ratio in the repeat runs, with a control signal flat, not every such curve was filed as active; the % refers to the signal ratio; note: potency is the fitted concentration of half-maximal effect). The conditions noted are these: HeLa HSE-bla reporter, beta-lactamase ratio, 5 h; series mostly up to 62.6 µM. The gist of the method: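 Fluorescence from a cleaved B/G FRET substrate (2.5 h, room temp) reports HSE-driven beta-lactamase in HeLa cells treated 5 h at 37 C with DMSO-dissolved compounds.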

Test [7] is described as follows: qHTS assay for small molecule agonists of the antioxidant response element (ARE) signaling pathway (AID 743202; active = well fitted activation curve with a large enough effect in the signal ratio in the repeat runs, not every such curve was filed as active; the % refers to the signal ratio; note: potency is the fitted concentration of half-maximal effect). The note with it: HepG2 ARE-bla reporter, beta-lactamase FRET, 16 h; series mostly up to 73.3 µM. An outline of the steps: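 Beta-lactamase reporter activity, read as fluorescence intensity, reflects ARE/Nrf2 pathway induction in HepG2 cells after 16 h compound exposure at 37 C; substrate loading was 2 h at room temperature.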

Test [8] addresses Peroxisome proliferator-activated receptor gamma (Homo sapiens) (UniProt P37231). As to the kind of experiment: qHTS assay to identify small molecule agonists of the peroxisome proliferator-activated receptor gamma (PPARg) signaling pathway (AID 743094; active = well fitted activation curve with a large enough effect in the signal ratio in the repeat runs, not every such curve was filed as active; the % refers to the signal ratio; note: potency is the fitted concentration of half-maximal effect). The note with it: HEK293H PPARg-UAS-bla, beta-lactamase FRET ratio, 17 h; series mostly up to 57 µM. The gist of the method: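 Fluorescence-based beta-lactamase readout in HEK293H PPARg UAS-bla cells after 17 h compound exposure (37C) and 1 h B/G FRET substrate incubation at room temperature.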

Sequence of Peroxisome proliferator-activated receptor gamma (Homo sapiens) (P37231 whole entry, looked up): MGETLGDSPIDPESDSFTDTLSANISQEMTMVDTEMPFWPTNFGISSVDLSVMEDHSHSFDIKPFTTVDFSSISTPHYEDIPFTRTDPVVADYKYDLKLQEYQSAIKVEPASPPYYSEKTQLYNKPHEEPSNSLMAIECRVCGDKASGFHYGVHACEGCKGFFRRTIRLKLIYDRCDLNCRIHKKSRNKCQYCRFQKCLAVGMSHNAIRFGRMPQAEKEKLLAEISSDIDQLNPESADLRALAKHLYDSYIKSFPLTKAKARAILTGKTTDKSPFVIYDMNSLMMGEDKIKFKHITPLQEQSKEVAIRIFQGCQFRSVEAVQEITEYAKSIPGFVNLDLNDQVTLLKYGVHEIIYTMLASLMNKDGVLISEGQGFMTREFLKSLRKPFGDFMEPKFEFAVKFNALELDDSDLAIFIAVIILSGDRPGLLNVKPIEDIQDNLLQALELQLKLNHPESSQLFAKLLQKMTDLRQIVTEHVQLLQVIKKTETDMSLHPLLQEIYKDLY

For the compound `Nc1ccc(N)c2ccccc12`, the Potency in test [1] was 1.23 µM (active); in test [2] it was 0.611 µM (active); in test [3], 34.6 µM (active); in test [4], 15.5 µM (active).
As for `CC(C)C(C)(C)C(C)(C)C(C)(C)S`, the Potency result in test [3] is “inactive”.
Regarding `Cc1cccc(N(C)C(=S)Oc2ccc3c(c2)C2CCC3C2)c1` (stereo unspecified), the Potency entry in test [5], in test [1], in test [2], in test [3], in test [6] and in test [4] was “inactive” throughout.
As to `CCCN(CCC)c1c([N+](=O)[O-])cc(C(F)(F)F)c(N)c1[N+](=O)[O-]`, the Potency was 19.4 µM (active) in test [1], 60.9 µM (active) in test [2], 34.6 µM (active) in test [3] and 19.4 µM (active) in test [4].
With `Cc1ccc(O)c2ncccc12`, the Potency in test [7] was 4.22 µM (active); in test [4] it was 0.841 µM (active).
Consider `CC(C)(C)c1ccc(C(=O)CCCN2CCC(OC(c3ccccc3)c3ccccc3)CC2)cc1`, for which the Potency in test [2] and in test [3] was 29.8 µM (active) in each case.
Take `Cc1oc(-c2ccccc2)nc1CCC(=O)c1ccc(CC2SC(=O)NC2=O)cc1` (stereo unspecified): the Potency in test [7] was 13.3 µM (active). Further, the Potency entry in test [2], in test [3] and in test [4] was “inactive” each time.
As for `C/C(=C(/OCCOc1ccc(Cl)cc1)c1ccc(Cl)cc1Cl)n1ccnc1`, the Potency result in test [5] and in test [3] was “inactive” in each case. For the same compound, the Potency in test [2] is 42.2 µM (active).
Consider `CCc1oc2ccccc2c1C(=O)c1cc(Br)c(O)c(Br)c1`, for which the Potency in test [8] was 3.01 µM (active); in test [2], 23.7 µM (active). Besides, the Potency result in test [3] is “inactive”.
As to `Cc1cc(=O)oc2cc(N(C)C)ccc12`, the Potency entry in test [1], in test [2], in test [3] and in test [4] was “inactive” throughout. Also, the Potency in test [6] is 34.7 µM (active).
`N#CSc1ccc(N)c([N+](=O)[O-])c1`: the Potency entry in test [2] and in test [3] was “inactive” throughout. The Potency in test [4] is 55.3 µM (active).
Take `COC(=O)c1cc(Cl)ccc1OC`: the Potency result in test [5], in test [1], in test [7], in test [2], in test [3] and in test [6] was “inactive” each time. In test [4], the Potency result is “inactive”.
Take `CCCCCCCC(=O)[O-].CCCCCCCC(=O)[O-].[Zn+2]`: the Potency entry in test [5], in test [1], in test [7], in test [2], in test [3] and in test [6] was “inactive” throughout. Further, the Potency entry in test [4] is “inactive”.

Source of the values: PubChem BioAssay (Tox21).
